aSyn UTR act: Activators working through SNCA 5'UTR binding (MLPCN). alpha-synuclein 5'UTR reporter, activators screen. activity score, % (tested at 7.5 µM), hits read low. actives 7.1% (n = 300,000). AID 1814; in the data active means activity score below about -60%
Active calls of the source: *. Only a sample is shown.

SMILES | aSyn UTR act
CN(C)c1ccc(NC(=O)Nc2csc3ccccc23)cc1 | -141*
CSc1nsc(NC(=O)Cc2ccccc2)n1 | -85*
COc1ccc(-c2cc(C(=O)Nc3cc(C)ccc3O)no2)cc1 | -132*
Cc1ccc(NS(=O)(=O)c2ccc(-c3cnc(C4CC4)o3)cc2)c(C)c1 | 77
Cc1cc(O)c(C(=O)/C=C/c2ccccc2)c(=O)o1 | -103*
CC(=O)N1N=C(c2ccc(C)o2)CC1c1ccc(Br)cc1 (configuration not stated) | -199*
O=C(Nc1nnc(C2CCCO2)s1)c1cccs1 (configuration not stated) | -90*
CSCC(=O)Nc1nc(-c2ccc3c(c2)OCCO3)cs1 | -117*
CC1(C)Cc2c(sc3nc(N/N=C/c4ccccc4)[nH]c(=O)c23)CO1 | -78*
COc1ccc(-c2nc(-c3cccs3)no2)cc1 | 83
O=C(CSCc1ccco1)c1ccc(Cl)s1 | -116*
O=c1c2ccccc2nc(-c2ccco2)n1Cc1ccccc1 | -214*
CNC(=O)c1sc(-c2ccc(Cl)cc2)nc1C | -187*
O=C(NCCc1ccccc1F)C(=O)Nc1nccs1 | -122*
CCOc1ccc(C2C(C(=O)c3ccc(C)o3)=C(O)C(=O)N2c2nc(C)c(C(=O)OC)s2)cc1 (configuration not stated) | -92*
O=C(N/N=C/c1ccccc1F)c1cccc2ccccc12 | -87*
COc1cccc(OCc2cc(C(=O)NCc3ccccn3)no2)c1 | -128*
O=C(OCc1ccc(Cl)c(Cl)c1)c1ccc[nH]1 | -82*
CCOC(=O)c1oc2ccc(/C=N/O)c(Cl)c2c1C | -140*
Cc1ccc(C)c(-c2csc(Nc3ncccn3)n2)c1 | -66*
COc1ccc(CCNC(=O)c2nonc2N)cc1 | -85*
Cc1ccnc(NC(=O)CSc2ccc3c(c2)OCCO3)c1 | -114*
CC(=O)Nc1cccc(C(=O)/C=C/c2ccc(N(C)C)cc2)c1 | -71*
CC(=O)Nc1nc2ccccc2n1Cc1ccccc1C | 67
Cc1ccccc1-c1noc(-c2ccccc2F)n1 | -259*
SMILES | aSyn UTR act
Cc1ccc(/C=C/C(=O)c2ccccc2O)cc1 | -121*
COc1ccc(NC(=O)c2nc3nccc(C)n3n2)cn1 | -72*
CN1CCN(c2ccc(NC(=O)c3ccc4ccccc4c3)cc2)CC1 | 85
COc1ccc(Cl)cc1C(=O)Nc1cccnc1Cl | -78*
CC(C)C(=O)Nc1nc2cc3c(cc2s1)OCO3 | -179*
O=c1c(-c2ccc(O)cc2)coc2cc(O)cc(O)c12 | -99*
CCOc1ccc(NC(=O)N2CCc3ccccc3C2)cc1 | -92*
O=C(Nc1ccc2c(c1)OCO2)c1cncc(Br)c1 | -191*
CC1Oc2ccccc2N(CC(=O)Nc2ccc3c(c2)OCCO3)C1=O (configuration not stated) | -77*
c1ccc(CCNc2nc(-c3ccncc3)cs2)cc1 | -114*
Cc1ccc2[nH]c3c(c2c1)CCc1cn[nH]c1-3 | -62*
O=C(c1ccccc1)c1cccc(NC(=O)c2ccc(Br)o2)c1 | -90*
Cc1ccc(-n2c(C)nn(CCOc3ccccc3)c2=O)cc1 | -104*
COc1cccc(/C=N/Nc2cc(-n3nc(C)cc3-c3ccccc3)ncn2)c1O | 110
N#Cc1ccsc1NC(=O)c1ccc(Cl)c([N+](=O)[O-])c1 | -116*
CN(C)S(=O)(=O)Oc1cccc(C(=O)Nc2ccc([N+](=O)[O-])cc2)c1 | -168*
Cn1cc(Br)c(C(=O)Nc2sc3c(c2C(N)=O)CCCC3)n1 | -114*
CC(=O)c1c(C)[nH]c(C(=O)OCc2ccccc2F)c1C | -101*
O=c1oc(Nc2cccc(F)c2)nc2ccccc12 | -64*
COc1cccc(-c2cc(C(=O)Nc3ccccc3SC)no2)c1 | -141*
O=C(Nc1nccs1)c1ccccn1 | -123*
COC(=O)c1sc(NC(=S)NC(=O)c2cccc(Br)c2)nc1C | -104*
Cc1ccc(NC(=O)c2ccc(OC(=O)c3ccco3)cc2)cc1 | -122*
COc1ccc(Cl)cc1C(=O)Nc1ccc(Br)c(C)n1 | -78*
CCCCNC(=O)c1nnn(-c2ccccc2)c1N | -140*
SMILES | aSyn UTR act
CC(=O)Nc1cccc(C(=O)OCC(=O)c2ccccc2Cl)c1 | -99*
O=C(O)c1cccc2c1-c1ccccc1/C2=N\Nc1ccccc1 | -83*
Cc1cc(C)n(-c2ccc(C(=O)Nc3sccc3C(N)=O)cc2)n1 | -139*
CCCc1cc(N2CCOCC2)n2ncc(-c3ccccc3)c2n1 | -67*
O=[N+]([O-])c1[nH]cnc1/C=C/c1ccccc1 | -65*
O=C(c1cc([N+](=O)[O-])ccc1N1CCOCC1)N1CCN(c2ccccc2)CC1 | 91
COc1ccccc1C(=O)Nc1nsc(-c2ccccc2)n1 | -152*
c1cncc(CNc2cccc(-c3nc4ccccc4[nH]3)c2)c1 | -145*
Cc1ccc(C(=O)CC(=O)c2cc(Cl)ccc2O)cc1 | -151*
O=C(Nc1ccc(Cl)cn1)c1ccc2nccnc2c1 | -112*
O=C(NCCc1ccc(Cl)cc1)c1ccc2c(c1)OCO2 | -121*
CC(=O)Nc1cccc(C(=O)N/N=C/c2ccccc2F)c1 | -109*
COc1ccc(S(=O)(=O)NCC2CCCN(Cc3ccc(OC)cc3F)C2)cc1 (configuration not stated) | -90*
COc1ccc(/C(N)=N/OC(=O)c2cccc([N+](=O)[O-])c2C)cc1 | -113*
CC(=O)Nc1nc2ccc(-c3nc4ccccc4o3)cc2s1 | -108*
CCN1CCN(c2ccc(NC(=O)c3ccc(Br)o3)cc2)CC1 | -91*
Cc1ccc(-n2nnc(-c3cccnc3)n2)cc1 | -117*
CCc1ccc(NC(=O)Nc2cccc(OC)c2)cc1 | -199*
CCc1ccc(NC(=O)c2ccccc2Br)cc1 | -144*
O=C(C1CCCN(c2ncnc3c2nc2n3CCCCC2)C1)N1CCN(c2ccccc2)CC1 (configuration not stated) | -148*
O=C(Nc1ccon1)c1ccc(N2CCCCC2)c([N+](=O)[O-])c1 | -143*
COCc1cc(C)nc(Nc2ccc(C)c(C)c2)c1C#N | -71*
COc1ccc(C(=O)Nc2nnc(SCC(=O)Nc3ccc(NC(C)=O)cc3)s2)c(OC)c1 | -63*
CCCCCc1nnc(NC(=O)C2=COCCO2)s1 | -110*
O=C(NC1CCCCCC1)c1ccc(N2CCCC2=O)cc1 | -101*
SMILES | aSyn UTR act
COc1ccc(C(=O)/C=C/c2ccccc2OC)c(OC(=O)c2ccc([N+](=O)[O-])cc2)c1 | -332*
Cn1c(SCc2ccccc2Cl)nnc1-c1cnccn1 | -92*
Cc1ccc2nc(C)/c(=N\O)c(C)nc2c1 | -239*
CC(C)c1c(C(=O)N/N=C/c2ccc(OCc3ccc(F)cc3)cc2)nnn1-c1nonc1N | -72*
COc1ccccc1Nc1nc2ccc(C)cc2cc1C#N | -87*
Cc1csc(NC(=O)c2cccc(C)c2C)n1 | -155*
Cc1cccc(N=C2NN=C(c3ccc4c(c3)OCCO4)CS2)c1 | -140*
O=C(Nc1cccc(-c2csc(Nc3ccccc3)n2)c1)c1ccccc1 | -142*
O=C(CSc1ncccc1-c1nc2ccccc2[nH]1)Nc1ccc2c(c1)OCCO2 | -71*
O=C(N/N=C/c1ccc(C(F)(F)F)cc1)c1ccc(O)cc1 | -85*
Clc1ccc(-n2ncc3c(NCc4cccs4)ncnc32)cc1 | -249*
COc1ccc(-c2nnn(Cc3ccccc3)n2)cc1 | -168*
CN(C)/C=C/c1oc2ccc(O)cc2c1[N+](=O)[O-] | -86*
Clc1ccc(-c2nnc(NC3=NCCCCC3)o2)cc1 | 75
